In PubChem BioAssay:
Active and inactive are the calls of the source.

What was measured:
[1] = biological target: Albumin (Bos taurus) (UniProt P02769); assay: bovine serum albumin binders on microarray, profiling panel, artefact control for SMM control protein annotation, biochemical, small-molecule microarray, Alexa647 label, 635/667 nm fluorescence (AID 1118); settings: BSA-A647 binding, fluorescence 635 nm, higher = more signal;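 also: score merges 667 nm emission intensity and signal-to-noise per printed compound spot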
[2] = small-molecule microarray binders of probe aXIP, primary screen, biochemical, NeuroSMM set, 635/667 nm fluorescence (AID 1119); settings: higher = more signal, called active from +8 up or from −8 down;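 also: probe is the protein aXip251-270 applied at 1 µg/mL to compound-printed slides; binding of probe to printed compounds measured as 667 nm fluorescence plus signal to noise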
[3] = small-molecule binders of probe aNOTCH3, primary screen, biochemical, small-molecule microarray, 635/667 nm fluorescence (AID 1120); settings: higher = more signal;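 also: probe is a biotin-tagged antibody raised against NOTCH3 rather than NOTCH3 protein; score merges spot fluorescence near 667 nm with spot signal to noise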
[4] = small-molecule binders of probe aNOTCH2, primary screen, biochemical, small-molecule microarray, 635/667 nm fluorescence (AID 1121); settings: higher = more signal;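 also: score merges feature fluorescence read at 667 nm with its signal to noise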
[5] = biological target: Carbonic anhydrase 2 (Homo sapiens) (UniProt P00918); assay: CAII small-molecule binders, profiling panel, biochemical, small-molecule microarray, Alexa647-labelled CAII (AID 1122); settings: CAII-A647 binding fluorescence, higher = more signal
[6] = COS7 lysate on small-molecule microarray, probe aHis, 635 nm (AID 1123); settings: COS7 cell lysate, fluorescence, higher = more signal;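 also: z-score combines 667nm fluorescence intensity with signal-to-noise per printed compound spot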
[7] = compound binding in COS7 lysate, probe aLAP1, primary screen, cell lysate, small-molecule microarray (AID 1124); settings: probe aLAP1, fluorescence, higher = more signal;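 also: lysate comes from COS7 cells expressing LAP1 and is applied at 0.3 µg/mL; score merges spot fluorescence near 667 nm with signal-to-noise over triplicate slides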
[8] = system: Sam68 (KHDRBS1); assay: Sam68 small-molecule binders, primary screen, biochemical, small-molecule microarray, 635 nm fluorescence (AID 1125); settings: small-molecule microarray binding, higher = more signal;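 also: score merges 667 nm channel intensity with signal to noise over triplicate slides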
[9] = system: Chordin-like protein 2 (CHRDL2); assay: CHRDL2 small-molecule binders, primary screen, biochemical, small-molecule microarray, 635 nm fluorescence (AID 1126); settings: small-molecule microarray binding, fluorescence 635 nm; higher = more signal;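 also: printed compound slides probed with Chrdl2 protein at 4 µg/mL for 1 h at 4 C; score merges 667 nm emission intensity with signal to noise over three replicate slides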
[10] = biological target: Concanavalin-A (Canavalia ensiformis) (UniProt P02866); assay: ConA small-molecule binders, primary screen, artefact control for SMM control protein annotation, biochemical, small-molecule microarray, Alexa647 label, 635 nm (AID 1127); settings: ConA-A647 binding fluorescence, higher = more signal;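 also: z combines 667 nm emission intensity with signal-to-noise across three replicate slides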
[11] = anti-His antibody binders, primary screen, artefact control for SMM control protein annotation, biochemical, small-molecule microarray, 635 nm fluorescence (AID 1128); settings: anti-His Alexa647 antibody binding, higher = more signal;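 also: score merges feature fluorescence with signal-to-noise for each printed compound spot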
[12] = system: Human papillomavirus type 1a E7 protein (residues 1-88); assay: HPV1a E7 small-molecule binders, primary screen, biochemical, small-molecule microarray, residues 1-88, 635 nm (AID 1129); settings: small-molecule microarray binding, fluorescence 635 nm; higher = more signal
[13] = biological target: Focal adhesion kinase 1 (Homo sapiens) (UniProt Q05397); assay: small-molecule microarray binders of FAK, primary screen, biochemical, 635/667 nm fluorescence, BSA, DTT (AID 1130); settings: PTK2 binding, 635 nm fluorescence, higher = more signal;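 also: composite of spot emission at 667 nm and signal to noise over triplicate slides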
[14] = system: Fibrinogen (Alexa647-labelled); assay: fibrinogen binders on compound microarrays, profiling panel, artefact control for SMM control-protein annotation, biochemical, small-molecule microarray, 635/667 nm fluorescence (AID 1131); settings: fibrinogen-A647 binding fluorescence, higher = more signal;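 also: z-score merges 667 nm fluorescence with per-spot signal-to-noise over triplicate slides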
[15] = biological target: Follistatin (Homo sapiens) (UniProt P19883); assay: follistatin binders on small-molecule microarrays, primary screen, biochemical, small-molecule microarray, 635/667 nm fluorescence (AID 1132); settings: FST binding, 635 nm fluorescence, higher = more signal
[16] = biological target: Fibroblast growth factor 2 (Homo sapiens) (UniProt P09038); assay: FGF2 binders on small-molecule microarrays, primary screen, biochemical, small-molecule microarray, 635/667 nm fluorescence (AID 1133); settings: small-molecule microarray binding, FGF2, fluorescence 635/667; higher = more signal
[17] = mitochondrial membrane potential change in A549 cells, profiling panel, cell-based, JC-1 fluorescence, basal, 24 h, 100 nL (AID 1138); settings: higher = more signal;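 also: A549 lung adenocarcinoma cells under basal conditions with no added stimulus; test concentration not given here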
[18] = system: Lefty1; assay: Lefty1 binders on small-molecule microarrays, primary screen, biochemical, small-molecule microarray, 635/667 nm fluorescence (AID 1139); settings: small-molecule microarray binding, fluorescence 635/667; higher = more signal
[19] = system: wheat germ agglutinin (Triticum aestivum), Alexa647-labelled; assay: wheat germ agglutinin binders on compound microarrays, profiling panel, artefact control for SMM control-protein annotation, biochemical, small-molecule microarray, 635/667 nm fluorescence (AID 1140); settings: WGA-A647 binding, 635 nm fluorescence, higher = more signal;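 also: score merges 667 nm feature emission with signal to noise over triplicate slides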
[20] = biological target: Luciferin 4-monooxygenase (Photinus pyralis) (UniProt P08659); assay: firefly luciferase enzyme inhibitors, primary screen, biochemical, luminescence, purified enzyme, 2006 set (AID 1141); settings: SteadyGlo luminescence, 30 min, higher = more signal, called active from +8 up or from −8 down;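 also: cell-free assay with purified firefly luciferase at 100 ng per well in PBS; test concentration not given here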
Chain of Luciferin 4-monooxygenase (Photinus pyralis) (P08659 whole entry, looked up): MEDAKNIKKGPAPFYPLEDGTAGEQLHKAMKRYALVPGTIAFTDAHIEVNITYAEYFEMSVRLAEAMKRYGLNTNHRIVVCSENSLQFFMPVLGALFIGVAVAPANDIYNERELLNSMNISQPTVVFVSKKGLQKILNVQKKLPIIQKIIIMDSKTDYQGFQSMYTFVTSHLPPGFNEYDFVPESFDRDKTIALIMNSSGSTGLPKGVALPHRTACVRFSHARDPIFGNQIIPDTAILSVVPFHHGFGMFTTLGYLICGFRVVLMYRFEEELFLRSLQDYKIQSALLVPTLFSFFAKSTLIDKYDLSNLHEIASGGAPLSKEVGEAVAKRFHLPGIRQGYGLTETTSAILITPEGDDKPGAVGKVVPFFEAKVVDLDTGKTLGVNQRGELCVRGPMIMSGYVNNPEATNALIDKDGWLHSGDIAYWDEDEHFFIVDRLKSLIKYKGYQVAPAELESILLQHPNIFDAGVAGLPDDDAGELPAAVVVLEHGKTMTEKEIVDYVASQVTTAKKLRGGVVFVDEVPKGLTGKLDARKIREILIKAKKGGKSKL

Chain of Albumin (Bos taurus) (P02769 whole entry, looked up): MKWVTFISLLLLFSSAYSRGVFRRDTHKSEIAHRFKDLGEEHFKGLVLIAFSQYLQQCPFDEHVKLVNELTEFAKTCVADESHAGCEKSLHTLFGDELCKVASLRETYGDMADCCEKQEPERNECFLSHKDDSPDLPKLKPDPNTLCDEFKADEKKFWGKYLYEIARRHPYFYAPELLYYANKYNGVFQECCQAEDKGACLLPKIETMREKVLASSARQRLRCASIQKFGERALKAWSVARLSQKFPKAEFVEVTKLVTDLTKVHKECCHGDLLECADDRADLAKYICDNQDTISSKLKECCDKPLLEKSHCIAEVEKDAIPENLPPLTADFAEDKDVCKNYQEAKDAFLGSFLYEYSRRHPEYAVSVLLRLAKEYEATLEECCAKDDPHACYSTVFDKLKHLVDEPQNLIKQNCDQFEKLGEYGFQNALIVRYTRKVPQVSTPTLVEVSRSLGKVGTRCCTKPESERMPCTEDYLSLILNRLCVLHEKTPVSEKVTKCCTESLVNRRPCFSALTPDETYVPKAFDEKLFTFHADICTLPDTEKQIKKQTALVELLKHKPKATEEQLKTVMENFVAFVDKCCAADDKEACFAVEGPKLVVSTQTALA
Chain of Fibroblast growth factor 2 (Homo sapiens) (P09038 whole entry, looked up): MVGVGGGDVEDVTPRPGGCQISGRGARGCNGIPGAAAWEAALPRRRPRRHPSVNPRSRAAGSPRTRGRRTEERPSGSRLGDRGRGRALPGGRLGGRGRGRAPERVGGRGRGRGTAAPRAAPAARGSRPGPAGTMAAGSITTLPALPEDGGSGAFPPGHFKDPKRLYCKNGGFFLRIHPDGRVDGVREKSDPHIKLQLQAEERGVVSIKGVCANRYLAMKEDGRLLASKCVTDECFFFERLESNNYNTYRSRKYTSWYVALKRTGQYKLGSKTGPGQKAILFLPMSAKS
Chain of Focal adhesion kinase 1 (Homo sapiens) (Q05397 whole entry, looked up): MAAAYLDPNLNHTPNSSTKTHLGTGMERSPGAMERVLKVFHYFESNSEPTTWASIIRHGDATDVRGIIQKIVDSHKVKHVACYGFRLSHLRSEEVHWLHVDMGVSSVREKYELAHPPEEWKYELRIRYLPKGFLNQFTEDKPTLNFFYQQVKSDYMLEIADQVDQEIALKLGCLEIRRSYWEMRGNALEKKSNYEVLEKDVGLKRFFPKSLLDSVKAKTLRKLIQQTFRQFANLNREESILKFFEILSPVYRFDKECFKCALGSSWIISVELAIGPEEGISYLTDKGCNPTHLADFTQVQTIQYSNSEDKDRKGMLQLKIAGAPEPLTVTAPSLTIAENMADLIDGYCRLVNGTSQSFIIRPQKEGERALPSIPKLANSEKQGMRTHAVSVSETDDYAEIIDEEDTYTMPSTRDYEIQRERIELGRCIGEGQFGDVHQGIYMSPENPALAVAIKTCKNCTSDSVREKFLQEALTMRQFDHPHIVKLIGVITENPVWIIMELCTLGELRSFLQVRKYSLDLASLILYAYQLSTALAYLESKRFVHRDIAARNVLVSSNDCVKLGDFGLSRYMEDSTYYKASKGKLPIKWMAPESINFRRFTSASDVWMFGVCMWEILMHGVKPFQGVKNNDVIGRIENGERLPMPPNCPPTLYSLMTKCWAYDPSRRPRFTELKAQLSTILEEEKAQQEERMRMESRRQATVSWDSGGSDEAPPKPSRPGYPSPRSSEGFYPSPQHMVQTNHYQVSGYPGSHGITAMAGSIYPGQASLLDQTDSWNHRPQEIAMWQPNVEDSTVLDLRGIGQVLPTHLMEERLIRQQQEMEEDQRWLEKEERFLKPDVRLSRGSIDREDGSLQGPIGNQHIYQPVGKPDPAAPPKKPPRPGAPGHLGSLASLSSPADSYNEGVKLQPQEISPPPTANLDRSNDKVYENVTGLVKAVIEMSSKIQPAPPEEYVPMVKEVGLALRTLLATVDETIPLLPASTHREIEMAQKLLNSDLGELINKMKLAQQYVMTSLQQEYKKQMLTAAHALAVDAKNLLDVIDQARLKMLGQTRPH
Chain of Concanavalin-A (Canavalia ensiformis) (P02866 whole entry, looked up): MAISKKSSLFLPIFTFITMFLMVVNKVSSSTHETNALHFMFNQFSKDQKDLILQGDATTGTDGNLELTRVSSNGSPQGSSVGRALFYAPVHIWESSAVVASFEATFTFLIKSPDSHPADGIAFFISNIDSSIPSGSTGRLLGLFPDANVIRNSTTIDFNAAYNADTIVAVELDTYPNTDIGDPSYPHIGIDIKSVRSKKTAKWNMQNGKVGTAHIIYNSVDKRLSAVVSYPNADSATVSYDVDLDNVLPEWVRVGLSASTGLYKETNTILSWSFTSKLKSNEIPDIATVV
Chain of Follistatin (Homo sapiens) (P19883 whole entry, looked up): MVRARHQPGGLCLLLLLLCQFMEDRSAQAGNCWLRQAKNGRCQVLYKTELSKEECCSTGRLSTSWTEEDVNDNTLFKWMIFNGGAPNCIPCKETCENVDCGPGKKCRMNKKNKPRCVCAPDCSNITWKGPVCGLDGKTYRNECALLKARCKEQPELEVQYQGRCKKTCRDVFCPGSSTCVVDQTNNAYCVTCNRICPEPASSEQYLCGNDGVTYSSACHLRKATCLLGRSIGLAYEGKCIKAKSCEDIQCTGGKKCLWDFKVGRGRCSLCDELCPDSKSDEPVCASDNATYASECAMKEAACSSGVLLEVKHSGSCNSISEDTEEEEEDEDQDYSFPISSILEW

| SMILES | composite z-score [1] | composite Z-score [2] | composite z-score [3] | composite z-score [4] | composite z-score [5] | composite z-score [6] | composite z-score [7] | composite z-score [8] | composite z-score [9] | composite z-score [10] | composite z-score [11] | composite z-score [12] | composite z-score [13] | composite z-score [14] | composite z-score [15] | composite z-score [16] | z-score [17] | composite z-score [18] | composite z-score [19] | z-score [20] |
| --- | --- | --- | --- | --- | --- | --- | --- | --- | --- | --- | --- | --- | --- | --- | --- | --- | --- | --- | --- | --- |
| CO[C@H]1COC(=O)CC=C[C@H](C)COC(=O)[C@@H](C)NC(=O)CC=C[C@@H]1C | -0.854 | 0.842 (inactive) | -0.179 | -0.14 | -0.532 | -1.13 | 0.487 | 0.339 | 1.56 | -0.582 | 2.07 | -0.696 | -0.775 | -1.32 | 1.29 | 0.654 | -1.61 | 1.72 | -0.52 | 0.917 (inactive) |
| CCOC(=O)[C@H](Cc1ccccc1)NC(=O)CCC1CC(OC(=O)NCCc2ccc(F)cc2)CC2(CCCC(COC(=O)NCc3ccccc3)O2)O1 (stereo not given in full) | 0.0213 | 0.42 (inactive) | -0.0711 | -0.124 | 0.108 | 0.244 | -0.106 | 1.2 | 0.468 | 0.477 | 0.704 | 1.04 | 0.254 | 0.282 | 0.63 | 0.473 | 0.216 | 0.833 | 0.115 | 0.877 (inactive) |
| CC(C)[C@@H](OCc1ccccc1)[C@H](C)C=NOC[C@@H](O)COCc1ccco1 | -0.113 | -0.0572 (inactive) | -0.819 | -0.244 | -0.512 | 0.0121 | 0.0218 | -0.185 | -1.48 | -1.15 | 1.29 | -0.244 | -0.277 | -1.75 | -1.05 | -1.37 | -0.541 | -0.801 | -1.29 | 0.331 (inactive) |
| CCCNC(=O)OC[C@H]1O[C@H](CCON=C(C)CCC(=O)OC[C@H]2O[C@H](c3ccccc3)C=C[C@@H]2Oc2ccc(OC)cc2)C=C[C@@H]1Oc1ccc(OC)cc1 | 0.161 | -0.0662 (inactive) | -0.0762 | -0.14 | -0.459 | -0.528 | -0.155 | -1.25 | -0.181 | -0.721 | 2.6 | -1.45 | -0.447 | -0.467 | -0.342 | -0.273 | 0.424 | 0.171 | 0.619 | 1 (inactive) |
| CO[C@@H]1C=CCC(=O)N[C@@H](C)C(=O)OC[C@@H](OC)[C@H](C)CCCC(=O)OC[C@H]1C | -0.555 | -0.31 (inactive) | 0.0854 | -0.208 | -1.01 | -1.96 | 0.173 | -0.248 | 1.53 | -0.997 | 2.07 | -1.64 | -0.195 | -1.64 | 1.39 | 0.343 | -0.393 | 1.37 | -0.268 | 1.13 (inactive) |
| CO[C@H]1COC(=O)[C@@H](C)COC(=O)[C@H](COCc2ccccc2)NC(=O)CC=C[C@H]1C | -1.04 | 2.09 (inactive) | -0.0077 | -0.135 | -0.551 | -1.73 | -0.81 | -1.17 | 1.22 | -3.77 | -1.43 | -1.02 | -0.0555 | -0.785 | 1.36 | 1.21 | 0.844 | 1.09 | -0.841 | -0.949 (inactive) |
| CCOC(=O)C1=NO[C@@]2(C=C(Br)C3(OCCCO3)[C@H]3O[C@H]32)C1 | -1.04 | 0.44 (inactive) | 0.0962 | -0.14 | 0.486 | 0.336 | -0.145 | -0.268 | 1.52 | 0.313 | 0.968 | 0.228 | 0.0306 | 0.982 | 1.43 | 1.14 | -0.0326 | 1.04 | 0.818 | -0.279 (inactive) |
| CC(C)CON=C1C[C@@H](O)[C@@H](O)[C@@H]2[C@@H]3C(=O)N(C4CCCCC4)C(=O)[C@@H]3CC[C@@H]12 | 0.401 | -0.0662 (inactive) | -0.178 | -0.177 | 0.389 | 1.73 | -0.499 | 0.158 | -0.329 | 1.01 | 0.889 | -0.586 | 0.955 | 0.476 | 0.0116 | -0.309 | -0.572 | 0.225 | 0.556 | 0.0051 (inactive) |
| CC(C)CON=C1C[C@@H](O)[C@@H](O)[C@@H]2[C@@H]3C(=O)N(c4cccc(Oc5ccccc5)c4)C(=O)[C@@H]3CC[C@@H]12 | 0.621 | 0.0388 (inactive) | -0.0377 | -0.121 | 0.418 | 1.04 | 0.118 | 1.17 | 0.232 | 1.13 | 0.89 | 0.762 | 0.0599 | 1.02 | 0.266 | 0.314 | -0.289 | 0.13 | 0.561 | -0.172 (inactive) |
| COc1cc(O)c(C(=O)C=Cc2ccc3c(c2)OCO3)c(OC)c1 | 0.0618 | -0.024 (inactive) | -0.0647 | -0.134 | -0.337 | -0.932 | -0.185 | -1.93 | 0.102 | 1 | -0.132 | -1.44 | 0.0276 | 0.0337 | 0.4 | -0.19 | 0.209 | 0.707 | 0.393 | -5.1 (inactive) |
